Inconclusive results are not listed. Activity calls are given as the source filed them. The call rests on the fitted dose curve; in most records, active means well fitted inhibition curve with a large enough effect; inconclusive means small, poorly fitted or top-dose-only effect; inactive means flat fitted curve, though single readings scatter.
Tested on: CRL-7250
Test: Cytotoxic Profiling of Annotated Libraries Using Quantitative High-Throughput Screening (AID 1296008); further: nearly all actives have a fitted effect of over 60% in size
Details: Five cell lines viability, CellTiter-Glo ATP luminescence, 48-72 h; max response: active compounds read low
Procedure, shortened: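 Cytotoxicity was measured as CellTiter-Glo ATP luminescence, read after 10 min at room temperature. Compound treatment of the cells lasted 48 or 72 hr at 37 degrees Celsius in a qHTS format.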
On the % scale 0 is the no-effect control and ±100 the full control effect; potency means the concentration at half of the fitted maximal effect.

Compound | Potency | outcome | max response
COc1cc2c(cc1-c1c(C)noc1C)ncc1[nH]c(=O)n(C(C)c3ccccn3)c12 (centres undefined) | 5.8 µM (active) |  | 
C/C=C/CCC1Cc2cc(O)c(CCCC)c(O)c2C(=O)O1 (centres undefined) |  | inactive | 
Cc1nnc(-c2ccc(-c3ccc(C(=O)Nc4ccc(O)c(N5CCN(C)CC5)c4)cc3)c(C)c2)o1 |  |  | 3.58% (inactive)
Cc1nc(Nc2ccc(F)cc2)nc(N2CCc3ccccc3C2C)c1C (centres undefined) |  |  | -9.52% (inactive)
CC(C)(O)C1CC(=O)C2(C)C(CCC3(C)C(c4ccoc4)OC(=O)C4OC432)C12CCC(=O)OC2 (centres undefined) |  |  | -9.62% (inactive)
O=C(NCc1nc2ccccc2c(=O)n1-c1ccc(F)cc1)Nc1ccc(Cl)c(C(F)(F)F)c1 |  | inactive | 
Cc1cc(C)cc(-c2cnc3cc(Cl)c(-c4cccc(O)c4)cc3c2OCCCN)c1 |  |  | 3.3% (inactive)
CCOC(=O)c1ccc(OCCC2CCN(c3ccc(C)nn3)CC2)cc1 |  |  | -21.9% (inactive)
O=C(NO)c1ccc(CC(=O)N(CCO)c2ccccc2)cc1 |  |  | 0.727% (inactive)
N#Cc1ccc(N2N=C3c4ccc(C(=O)O)cc4CC[C@@H]3[C@@H]2C2CCCC2)cc1Cl |  |  | 1.36% (inactive)
Cc1c(Cl)cccc1S(=O)(=O)Nc1nc(NCCc2ccccc2)nc2c1CN(Cc1ccccc1)CC2 |  |  | 4.69% (inactive)
CC(C)=CCC[C@](C)(O[C@@H]1O[C@H](CO[C@@H]2OC[C@@H](O)[C@H](O)[C@H]2O)[C@@H](O)[C@H](O)[C@H]1O)[C@H]1CC[C@]2(C)[C@@H]1[C@H](O)C[C@@H]1[C@@]3(C)CC[C@H](O[C@@H]4O[C@H](CO)[C@@H](O)[C@H](O)[C@H]4O)C(C)(C)[C@@H]3CC[C@]12C |  |  | -26.7% (inactive)
O=S(=O)(c1ccccc1)N(CC(F)(F)F)c1ccc(C(O)(C(F)(F)F)C(F)(F)F)cc1 |  | inactive | 
O[C@@](Cc1ncc(CC2(C(F)(F)F)CC2)[nH]1)(c1ccc(-n2cccn2)cc1)C(F)(F)F |  | inactive | 
COC(=O)CC(O)CC(O)/C=C/c1c(C)ccc2c1C(OC(C)=O)CC(C)C2 (centres undefined) | 4.04 µM (active) |  | 
Cc1onc(-c2ccccc2)c1C(=O)N1CCN(c2ccc([N+](=O)[O-])cc2Cl)CC1 |  |  | -3.78% (inactive)
C[C@]12CC[C@@H]3c4ccc(O)c(O)c4CC[C@H]3[C@@H]1CCC2=O |  |  | -7.43% (inactive)
CC(C)C[C@@H](C(=O)N[C@@H](Cc1ccc(OCc2ccccc2)cc1)C(=O)NC(C)(C)C)N(C)Cc1ccc(C(C)(C)C)cc1 |  |  | -7.62% (inactive)
COc1cc(C(=O)O)ccc1NC(=O)C1NC(CC(C)(C)C)C(C#N)(c2ccc(Cl)cc2F)C1c1cccc(Cl)c1F (centres undefined) |  |  | -18.8% (inactive)
Cc1cc(C(=O)Cn2cc(C#N)ccc2=O)c(C)n1Cc1ccccc1 |  |  | -5.73% (inactive)

Compound | Potency | outcome | max response
Cc1c(NC(=O)OCC2COCCN2)cn2ncnc(Nc3ccc4c(cnn4Cc4cccc(F)c4)c3)c12 (centres undefined) |  |  | -30.6% (inactive)
O=C(Nc1cccc2cccnc12)c1ccc(N2C(=O)[C@@H]3C4C=CC(C4)[C@@H]3C2=O)cc1 | 1.3 µM (active) |  | 
O=C(COc1ccc2ccccc2c1Br)Nc1cccnc1 |  |  | -18.6% (inactive)
CNc1nc(Nc2ccc(C(=O)N3CCOCC3)cc2OC)nc2[nH]cc(Cl)c12 |  |  | 1.38% (inactive)
O=C(Nc1ccc(Cl)cc1)Nc1cccc(-c2cccc(N3CCCC3)n2)c1 |  |  | -4.95% (inactive)
C=C1/C(=C/C=C2\CCC[C@]3(C)[C@@H]([C@H](C)/C=C/[C@@H](C)C(C)C)CC[C@@H]23)C[C@@H](O)C[C@@H]1O |  |  | 1.9% (inactive)
CNc1nc(NCc2ccc(NS(C)(=O)=O)cc2Cl)cc(-c2ccccn2)n1 | 20.6 µM (active) |  | 
CN(C)C(CCOc1cccc2ccccc12)c1ccccc1 (centres undefined) |  |  | -16.3% (inactive)
COc1ccc(CCCN2CCC(COC(c3ccccc3)c3ccccc3)CC2)cc1 |  |  | -2.98% (inactive)
CN(C)C(=O)C(=O)c1cn(C)c2cc(Cl)c(C(=O)N3CCC(Cc4ccc(F)cc4)CC3)cc12 |  |  | -5.29% (inactive)
CCC(C)C(=O)O[C@H]1[C@H](O)[C@@]2(COC(C)=O)C(CC1(C)C)C1=CCC3[C@@]4(C)CC[C@H](O[C@@H]5O[C@H](C(=O)O)[C@@H](O)[C@H](O)[C@H]5O)[C@@](C)(CO)C4CC[C@@]3(C)[C@]1(C)C[C@@H]2O (some centres undefined) |  |  | 4.21% (inactive)
COc1ccccc1OCCNCC(O)CCOc1cccc2[nH]c3ccccc3c12 (centres undefined) |  | inactive | 
CCN(CC)CCCS(=O)(=O)N[C@H](CCc1ccccc1)c1nc(Cc2ccc(Br)cc2)no1 |  |  | -4.82% (inactive)
O=C(NCCCCN1CCN(c2cccc(Cl)c2Cl)CC1)c1cc2ccccc2s1 |  |  | -20.7% (inactive)
CC(C)(O)c1ccn2c(-c3ccc(F)c(-c4ccc(F)cc4C#N)c3)cnc2c1F |  |  | -19.9% (inactive)
CCN1C(C)(C)CC(Oc2ccc(C(=O)Nc3ccc(NC(=O)Nc4cc(C(C)(C)C)on4)cc3)nc2)CC1(C)C |  |  | -1.6% (inactive)
Clc1ccc(Cn2c(Cc3ccccc3)nc3ccccc32)cc1 |  |  | -7.75% (inactive)
CCCCc1c(-c2ccc(OC)cc2)[nH]c2nccnc12 |  | inactive | 
COc1ccc([C@H]2Cc3cccc(O)c3C(=O)O2)cc1OC |  |  | -21.6% (inactive)
